About 3,700 (7%) of roughly 53,000 sequences were called active. The full list was thinned out, with actives kept by preference. A number with no mark means an inactive call.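 Rule for the calls: active = gene knockdowns whose robust z-score for IL-1 alpha signal is at least 2 or at most -2, so actives lie on both sides; inactive = the rest.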
Experiment: Components of the Cytosolic LPS Sensing Pathway: Gene Identification via Genome-wide siRNA Screen;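 note: robust z of the log signal after scaling to non-targeting control siRNA wells of the plate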
Conditions: RAW264.7 macrophages, IL-1a HTRF, actives lie on both sides, screened at 100 nM (by protocol), cells primed 5 h with Pam3CSK4 first
Summary of the method: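 Cells (RAW264.7, 1×10^4 per well) were transfected with siRNA at 100 nM and cultured 48h at 37 degrees C. Pam3CSK4 was added for 5 hours; LipidA transfection followed for 24 hour. IL-1a was then measured by HTRF.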

Sequence	z-score
CCUAAUCUAGAGCAACACATT against Ankrd34c	-1.67
GGAACUUCUCAAAAGGCUGTT against Tspoap1	-0.0418
GGAGCUGACGUGCUACUUATT against Speg	2.6 (active)
GGCAGAAACGUGGACUAAATT against Mmp12	-1.29
GUUCUGCUUUUUGUCAUAUTT against Olfr1431	-0.79
GGGUUACAAUAACUGGACATT against Ggcx	2.32 (active)
GCUUUUGACACUUAUAUGATT against Ptk7	-0.299
GCUGGAAAUGACACUGCCUTT against C1qtnf7	1.45
GGCAGUUGUGAACUUUCUCTT against Telo2	0.243
CCCGAUGAAGUGUUUUUAGTT against Oosp1	-0.753
GCUGCUCAAACAUAAUGAATT against Osbpl2	-0.419
GGAAAUGUACAUCAUCAAGTT against Cnga2	-1.24
GGUGCGCUUCUAUGUUCCUTT against Ssrp1	2.38 (active)
GCCCUGAGACCACGAUAUUTT against AF067063	1.48
GGAGCUUUCAGCUAAGACATT against Rassf4	0.671
GGACUUAUUAUGUGAGUGUTT against Ncbp2	0.555
CCCACUUUGAAAAAGACUCTT against Mei4	2.5 (active)
GGUGACUGAAAUCAAACACTT against Il9r	-1.71
GUCUGAGCGACUGUCUCCATT against Mef2b	-2.17 (active)
GGUUUUGGCGGAUACUAAGTT against Plin3	-0.24
GCAGACAGUAAAUUGGUAATT against Mab21l3	0.915
GGUCAAGGAGAUCACCUUCTT against Comp	-1.27
GGAGGGAGCAGAUUGAAACTT against Eri2	-0.281

Sequence	z-score
CCCACAUAAAUAAGUUGGUTT against Olfr996	-1.02
GGUUGCUGGAUGUCAUCUCTT against Hpn	-2.05 (active)
GGUCAUGUUUCUCUCCCAATT against Veph1	-2.11 (active)
CAUGAACGUGGGUAAAACGTT against Rab20	-0.878
GGGCUGGAAUCUAGGAAGUTT against Ccr10	2.68 (active)
GGAGCUAGACAAAACUAAATT against Vmn2r81	-0.882
CCUACACUAAAAUUCACCATT against Muc15	-0.549
GCUGGUGAGUCACUGAUGATT against Med22	1.32
GGAAUGUCUAUCACAAUGGTT against Vmn1r230	1.78
GGAAAGAUCACUCUUGCAUTT against Pon1	-0.58
GGUGCCUCAGAGUAAAUAUTT against Cdk2ap1	-0.895
GGAAAUGUAGUGAAGGGUGTT against Ndfip2	2.03 (active)
GCAAGAUCCAGAACACUCATT against Adora1	-0.781
GGAUGAUUCAUUCAGUGAUTT against Adcy9	0.918
GGCUGUCCAACAAGCAGAGTT against Plekhm3	0.163
GGCAUUAAAGACCUGUUAATT against Kpnb1	-0.887
GGAGGUGACCUGUAAUCCCTT against Msmb	0.0151
GGUCGCUAUUAAGAUCAUUTT against Mark4	0.491
GCAUGUUCGUGGAAGUACUTT against Got1l1	0.0202
GCUGUUUUGAGGAGCCUUCTT against Zfp410	-0.962
GCAACGCAGUACUCUACCCTT against Tns2	0.557
GGGACAGGUUGAGGUCUAUTT against Vmn1r233	2.01 (active)
GGAAGGUCAAGUCUUUUCUTT against Tesk1	1.46

Sequence	z-score
GGAAGAAAACAUUUAGCCCTT against Mmd2	0.504
CGAUAAGAACACCUAUAUUTT against Sf3b1	-3.26 (active)
CGAGAGUGGGUGGGUUGAATT against Zfp950	0.628
CCAAAUUCAUUCUAGCUCGTT against Klf6	-0.597
GGCAGUCUACUUUACACGGTT against Prdm1	0.294
GGAAGAUUCCGACUUUAUUTT against Irs4	0.69
CGUCAUGCAUUUUUCUAAATT against Trim24	0.489
CCUGAAAUGCUAAGACUACTT against Gm5142	1.15
GCAUCACUGCCACAGUGCATT against Olfr159	-0.133
GGUAUUAGUAUGUAUCUUCTT against Olfr135	0.305
CGACCAGAGUGGAUACCUGTT against Ocm	1.98
GGAUUCAUAAAAGAAGCAATT against Zfp90	0.8
GGUGUUGAAAUAAUUUCUCTT against Phospho2	-0.285
GGGAUCAUAAAGAUAACUUTT against Fasn	2.2 (active)
GGUGCAAGUUCCCAUUAUATT against Tpsab1	-0.405
GGAUGAAGAGAAAGUUCUATT against Mak	2.49 (active)
GGAACCUAACAGAGAAACATT against Prpsap2	-0.166
GCACAGUUGGCAACCUUUATT against S100a9	-0.029
GGAGGUGGUACAAUACACCTT against Gsg1	2.86 (active)
GGAAGUCAAGAUCUCACCUTT against Lrrc25	-0.864
CCUCGUAUUUAUACUCAGUTT against Gpr18	0.3
GGAUCACAUCGAGAAAACCTT against Utrn	-1.57
GCGAACCCUAAGUAAGAAGTT against U2surp	-0.989

From PubChem BioAssay AID1508600 (Functional Genomics Laboratory (NCATS/FGL), 2020)
